D1 antag – human D1 dopamine receptor antagonism; HEK293 TREx D1 cells, calcium flux, dopamine EC80; stronger effect = lower value; activity change, negative = inhibition, % at 10 µM; actives 3.2% (n = 360,000); in the data active means activity change below about -30%; further: on the % scale 0 is the no-effect control and ±100 the full control effect
Target sequence (P21728 whole entry, looked up): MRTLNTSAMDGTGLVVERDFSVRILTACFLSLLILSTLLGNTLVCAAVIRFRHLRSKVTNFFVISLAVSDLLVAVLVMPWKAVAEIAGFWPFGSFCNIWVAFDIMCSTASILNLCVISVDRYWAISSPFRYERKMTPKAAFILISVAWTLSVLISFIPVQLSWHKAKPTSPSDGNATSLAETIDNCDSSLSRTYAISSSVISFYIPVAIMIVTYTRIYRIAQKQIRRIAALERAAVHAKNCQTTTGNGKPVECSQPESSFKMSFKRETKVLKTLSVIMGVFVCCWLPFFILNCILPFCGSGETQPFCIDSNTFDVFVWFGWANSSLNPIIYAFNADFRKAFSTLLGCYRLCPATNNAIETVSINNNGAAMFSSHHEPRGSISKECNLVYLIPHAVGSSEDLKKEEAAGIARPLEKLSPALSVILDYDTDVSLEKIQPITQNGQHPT
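Antagonism measured as reduced calcium response to an EC80 dopamine addition following 180 s compound pre-read; cells were inducible HEK293 Trex D1 plated overnight at 30 C, read kinetically at 1 cycle/sec.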
D3 ag – agonists of human D3 dopamine receptor; D3R DiscoveRx beta-arrestin cells, luminescence, 90 min; P35462; actives 0.58% (n = 410,000); max activation, %; AID 652048; in the data active means max activation above about 30%; further: 0% is about no effect
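Agonist-mode cell screen: cells plated at 1500/well and incubated overnight at 37 °C, then exposed to library compounds for 90 min at 37 °C. Detection reagent was added for 30–60 min at room temperature, and luminescence was read.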
D1 PAM – potentiators of human D1 dopamine receptor | HEK293 TREx D1 cells, calcium flux, dopamine EC20 potentiation | potentiation, % at 10 µM | actives 0.036% (n = 360,000) | AID 504651; in the data active means potentiation above about 30%; further: 0% is about no effect
DRD3 antagonist – blocks the human D3 dopamine receptor. max response, negative = inhibition, %. D3R cells, DiscoveRx beta-arrestin luminescence, antagonist mode; stronger effect = lower value. actives 2.5% (n = 360,000); in the data active means max response below about -50%; further: on the % scale 0 is the no-effect control and ±100 the full control effect
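Cells expressing the human receptor were seeded at 1500 cells/well, incubated overnight at 37 degrees C in 5% CO2, then exposed to library compounds with dopamine controls for 90 minutes at 37 degrees C before luminescent detection.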
ERG Ets-DNA blk – ERG Ets/DNA interaction inhibition; Potency, µM (doses to about 76.9 µM), for the others: at the highest dose FP activity, negative = inhibition, usual class: inhibitors; fluorescence polarization, His-ERG Ets domain / labelled DNA; actives 0.028% (n = 370,000); P11308; active means well fitted inhibition curve with a large enough effect in the polarisation, with a control signal flat; the % refers to the polarisation;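 further: polarization taken with two DNA probes labelled with fluorescein and Texas red; potency means the concentration at half of the fitted maximal effect; % of control where 0% means no effect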
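His-tagged ERG Ets domain (1 uM in the protein solution; 300mM KCl, 50mM Tris-HCl, 1mM EDTA, 1mM DTT, pH 7.5) received compound, then a probe mix of 5 nM fluorescein-DNA and 100nM Texas-615-DNA. Fluorescence polarization was read for both dyes.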
D1 ag – agonists of human D1 dopamine receptor | P21728 | HEK293 T-REx D1 cells, calcium flux, agonist mode | activation, % at 2 µM | actives 1% (n = 360,000) | AID 504660; in the data active means activation above about 30%; further: 0% is about no effect
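Inducible HEK293 T-REx D1 cells, force-coupled to calcium signalling, were plated at 4000 cells/well with tetracycline and held overnight at 30 C. After no-wash calcium dye loading, compound-evoked calcium rise over 180 s flagged agonists.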
* = called active by the depositor; ? = inconclusive; . = not tested or not shown. Only some compounds are listed: those with a hit (about 6.1% of all), similar ones and a draw of the others.

SMILES | D1 antag | D3 ag | D1 PAM | DRD3 antagonist | ERG Ets-DNA blk | D1 ag
Fc1cccc(CCN2C(=S)NC[C@@H]2CC2CCCCC2)c1 | 0.7 | -18.7 | 3.1 | 0.0 | -14.5% | 2.6
Cc1cc(=O)oc2cc(OCC(O)CN3CCc4ccccc4C3)ccc12 (stereo not given) | 23.8 | -22.1 | -6.5 | -55.0* | 7.3% | 0.5
Cc1[nH]c(C)c(S(=O)(=O)N(Cc2ccccc2)C(C)C)c1C(=O)N1CCCC1 | -34.4* | 2.3 | 5.3 | 4.6 | 23.1% | 1.5
Cc1csc(NC(=O)COc2ccc3c(c2)CCC3)n1 | -10.1 | 0.3 | -2.8 | -29.8 | 17.2% | 1.8
NC(=O)CC(NC(=O)Cc1cccc2ccccc12)c1ccc(NCc2ccccc2)c([N+](=O)[O-])c1 (stereo not given) | -31.1* | -15.5 | 0.8 | -50.8* | -5.4% | 2.8
Nc1ncnc2sc3c(c12)CCNC3 | 2.3 | -9.2 | 6.5 | -22.0 | 0.6% | -0.2
COc1ccccc1NC(=O)C1CCCN(S(=O)(=O)c2ccc3c(c2)CC(C)N3C(C)=O)C1 (stereo not given) | -18.6 | 4.2 | 2.5 | 4.6 | -2.5% | 4.0
Cc1ccccc1-n1ncc2c(SCC(=O)NC3CCCC3)ncnc21 | -23.1 | 6.5 | -3.0 | 11.0 | -3.0% | 6.0
COc1cccc(NC(=O)CCCn2c(=O)c3cccn3c3cccnc32)c1 | -10.4 | -0.1 | -3.8 | . | -0.7% | -1.2
O=C1/C(=C/c2ccco2)Oc2c1ccc(O)c2CN1CCCCC1 | -13.4 | -4.8 | -8.1 | 5.5 | 0.1% | 12.3
CCC(=O)N1CCc2cc(Br)cc(S(=O)(=O)CCC(=O)NCCOC)c21 | 10.4 | -4.8 | 9.4 | -8.1 | 4.0% | 4.2
COc1ccc(-n2c(=O)c(CCC(=O)N3CCN(c4ccccc4O)CC3)nc3ccccc32)cc1 | 3.9 | -2.1 | 5.0 | -5.0 | 15.7% | 0.3
CCCC(=O)c1cc2cc(Cl)ccc2oc1=O | -6.0 | 6.0 | -3.6 | 18.6 | -1.7% | 3.5
Cc1ccc(-c2noc(C3CCCN(C(=O)c4c(F)cccc4F)C3)n2)cc1 (stereo not given) | -10.5 | 22.0 | -3.2 | -70.1* | -1.7% | 3.1
CCC(=O)C1CCCN(C(=O)c2ccc(OC)c(OC3CCN(C(C)=O)CC3)c2)C1 (stereo not given) | 13.2 | 0.9 | -0.1 | -0.7 | -0.2% | 7.2
Cc1ccc(Nc2cc(C)nc(NCc3ccccc3)n2)cc1 | 18.5 | -6.7 | -10.7 | -15.4 | 1.4% | 53.4*
COc1ccc(NC(=O)CN2CCN(CC(=O)Nc3ccccc3Cl)CC2)c(OC)c1 | -1.7 | 30.4* | -2.6 | 26.6 | -3.3% | 2.2
NC(=O)CSC1=N/C(=C\c2ccco2)C(=O)N1c1ccc(OC(F)F)cc1 | 11.8 | 6.3 | -5.0 | 2.7 | 23.6% | 3.5
COc1ccc(CN2CCC(=O)N([C@H](CO)Cc3ccccc3)CC2)cc1 | -0.3 | -23.5 | -7.8 | -28.0 | 0.0% | 1.6
O=C(O)C1C2C=CC(C2)C1C(=O)NC1CCS(=O)(=O)C1 (stereo not given) | 17.0 | 6.5 | 1.2 | -101.7* | 1.5% | 2.5
O=C(NC1C(=O)NNC1c1ccc(Cl)cc1)c1ccc(F)cc1 (stereo not given) | -7.8 | -8.3 | 2.5 | -18.6 | -7.0% | 0.9
COc1ccc2cc3cc(C(=O)Nc4ccccc4N4CCN(C)CC4)oc3nc2c1 | -41.3* | 2.2 | -10.1 | ? | -0.1% | 2.9
CC(=O)Oc1cccc2c1C(=O)c1c(OC(C)=O)cc(C(=O)O)cc1C2=O | -10.3 | 0.0 | -2.6 | -121.9* | 12.5% | 0.3
Cc1ccccc1C(=O)NCCNC(=O)c1ccco1 | 19.4 | -16.0 | 8.4 | 3.9 | 9.6% | 1.7
[O-][N+]1=c2ccc(Nc3ccccc3)cc2=NC12CCCCC2 | -54.6* | -3.3 | -10.4 | ? | -5.5% | 0.6
SMILES | D1 antag | D3 ag | D1 PAM | DRD3 antagonist | ERG Ets-DNA blk | D1 ag
COc1ccccc1/C=C1\SC(=S)N(Nc2nc(C)cc(C)n2)C1=O | -14.1 | 1.2 | -6.8 | -25.4 | 6.9% | 1.9
COc1ccc(CNC(=O)c2ccc3nc(CCc4ccccc4)oc3c2)cc1 | -3.1 | -11.0 | -2.8 | . | -21.0% | 53.1*
CCOC(=O)C(=C1Nc2ccccc2N1)n1c(-c2cnccn2)nc2ccccc21 | . | -13.9 | . | -15.5 | . | .
COCC1CCN(C(=O)c2cc(COc3ccc(-n4cncn4)cc3)on2)CC1 | -35.6* | 2.0 | -1.0 | 4.4 | -4.1% | 2.0
CC12CC3CC(C)(C1)CC(C(=O)N1CCCC1)(C3)C2 | 3.5 | -0.6 | 8.1 | 0.7 | -7.3% | 1.8
Cc1ccnc(NC(c2ccsc2)c2ccc3ccc(C)nc3c2O)c1 (stereo not given) | -6.7 | -43.8 | -7.8 | -98.3* | 3.1% | 2.4
O=C(NCc1cccnc1)c1ccc(CN2CCc3ccccc3C2)cc1 | -19.1 | 0.0 | -7.3 | -75.4* | 2.8% | 12.6
NS(=O)(=O)OCCCCCc1ccccc1 | -1.1 | 0.8 | 1.9 | 0.7 | 12.0% | 2.2
CCN1CCCC1CN(Cc1cc2ccc(C)cc2[nH]c1=O)C(=S)Nc1ccccc1OC (stereo not given) | -1.1 | -3.6 | 11.9 | ? | -1.8% | -1.1
COc1cc(OC)cc(-c2nc3ccccc3c(=O)n2OC(=O)c2ccc(C)c(C)c2)c1 | 1.3 | 30.0* | 4.8 | 108.8 | -4.7% | 1.4
COc1ccc2[nH]c3c(=S)nc[nH]c3c2c1 | 5.3 | 2.5 | -4.3 | -56.0* | 1.2% | 0.7
O=C(Nc1ccc(N=Nc2ccccc2)cc1)c1ccccc1Cl | -7.9 | -5.1 | -6.2 | -11.1 | 5.7% | 2.1
CCC(=O)Oc1ccc2c(c1)O/C(=C\c1ccco1)C2=O | 9.5 | 10.9 | -2.3 | -1.9 | 2.4% | 43.0*
FC(F)(F)c1cccc(Sc2nc(-c3ccccc3)nnc2C(F)(F)F)c1 | 0.9 | -8.1 | 2.2 | -61.3* | -1.5% | 6.1
Cc1nc(CNS(=O)(=O)c2ccc3c(c2)CCCC3)cs1 | -46.5* | 2.2 | -10.8 | -3.4 | 3.2% | 9.9
O=S(=O)(c1ccc(OCC(O)CN2CCN(c3ccccc3O)CC2)cc1)N1CCOCC1 (stereo not given) | -10.7 | 19.4 | -3.8 | -25.3 | . | 8.6
N#C/C(=C(/O)c1cccc(F)c1)c1nc2ccccc2s1 | -35.4* | 5.8 | -5.5 | 16.2 | 6.8% | 23.4
Cc1ccc(-c2csc(NC(=O)c3c(C)noc3C)n2)cc1C | -4.2 | 2.1 | -10.8 | 56.5 | 6.2% | 1.8
C=CCC(Nc1ccccc1)c1ccc(OC)c(OC)c1 (stereo not given) | -40.3* | . | -3.4 | . | . | 0.3
